Screen size: about 310,000 compounds; about 14,000 (4.5%) showed an effect of 50% or more. The effect is printed as a negative number. What follows is part of a selection rich in strong results, with near analogues and random picks from the rest.
molecular target: human ether-à-go-go-related gene (hERG) potassium channel (human, UniProt Q12809); assay: primary screen, population patch clamp on CHO cells stably expressing hERG; higher = less effect of the substance
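Also: peak tail current of the secondary pulse compared with the same well before compound.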

Chain of human ether-à-go-go-related gene (hERG) potassium channel (Q12809 whole entry, looked up): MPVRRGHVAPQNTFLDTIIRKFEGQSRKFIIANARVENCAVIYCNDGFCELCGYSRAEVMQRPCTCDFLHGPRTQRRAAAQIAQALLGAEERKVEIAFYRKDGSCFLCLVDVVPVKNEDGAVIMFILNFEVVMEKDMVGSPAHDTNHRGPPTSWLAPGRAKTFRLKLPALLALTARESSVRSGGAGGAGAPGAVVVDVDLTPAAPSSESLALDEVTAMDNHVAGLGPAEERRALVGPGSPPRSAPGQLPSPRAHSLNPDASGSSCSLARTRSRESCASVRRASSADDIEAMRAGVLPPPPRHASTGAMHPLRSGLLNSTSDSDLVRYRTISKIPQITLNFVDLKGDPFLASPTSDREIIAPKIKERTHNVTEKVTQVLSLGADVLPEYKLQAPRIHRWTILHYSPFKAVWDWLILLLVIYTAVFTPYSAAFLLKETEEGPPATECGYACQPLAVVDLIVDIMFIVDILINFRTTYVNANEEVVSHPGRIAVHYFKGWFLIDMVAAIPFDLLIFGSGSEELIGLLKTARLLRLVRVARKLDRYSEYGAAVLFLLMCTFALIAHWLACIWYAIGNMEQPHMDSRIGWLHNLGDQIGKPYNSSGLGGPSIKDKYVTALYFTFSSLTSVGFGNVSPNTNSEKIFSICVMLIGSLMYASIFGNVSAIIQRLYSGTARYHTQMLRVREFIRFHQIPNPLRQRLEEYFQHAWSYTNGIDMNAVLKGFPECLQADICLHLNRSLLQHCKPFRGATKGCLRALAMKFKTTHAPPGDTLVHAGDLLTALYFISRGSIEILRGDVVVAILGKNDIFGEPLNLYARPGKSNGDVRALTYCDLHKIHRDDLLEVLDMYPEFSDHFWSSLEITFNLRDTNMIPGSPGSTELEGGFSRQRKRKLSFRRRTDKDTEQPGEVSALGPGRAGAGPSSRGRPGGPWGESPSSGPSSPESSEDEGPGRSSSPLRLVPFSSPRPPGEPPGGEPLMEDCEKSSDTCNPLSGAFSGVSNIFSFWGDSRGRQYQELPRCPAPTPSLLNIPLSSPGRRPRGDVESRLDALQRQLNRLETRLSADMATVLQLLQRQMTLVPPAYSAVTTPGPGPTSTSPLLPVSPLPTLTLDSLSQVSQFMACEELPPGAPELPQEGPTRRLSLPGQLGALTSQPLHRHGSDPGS

| Compound | hERG current change (%, negative = inhibition) at 10uM [%] |
| --- | --- |
| CC1CCCCC1NC(=O)CCCn1c(=S)[nH]c2ccsc2c1=O (stereo not shown) | 12.9 |
| COc1ccc(CNC(=O)c2ccc3c(c2)N(C)CCS3)cc1 | -2.44 |
| CC(C)NCc1cc(Br)ccc1OCc1ccccc1.Cl | -61.8 |
| O=S(=O)(Nc1ccc(OC(F)F)cc1)c1ccc(-c2ccon2)s1 | -15.3 |
| NNC(=O)c1ccc(Cn2cc(Cl)cn2)o1 | 15.6 |
| O=C(N1CCCCCC1)N1CCN(S(=O)(=O)c2ccccc2)CC1 | -11.9 |
| CCn1cc(C(=O)O)c(=O)c2cnc(N3CCN(C(=S)Nc4ccc(F)cc4)CC3)nc21 | 13.3 |
| Cc1ccccc1C1CC(c2ccc(F)cc2)Nc2nc(N)nn21 (stereo not shown) | -27.2 |
| COc1ccc(NC(=O)CN(C)S(=O)(=O)c2cccc3nsnc23)cc1OC | -10.3 |
| Cc1cc(C(=O)NCC(=O)OCC(=O)N(C(C)C)C(C)C)ccc1[N+](=O)[O-] | 10.6 |
| COc1ccc(C2c3ccc(O)cc3Oc3ncn4nc(-c5ccncc5)nc4c32)cc1OC (stereo not shown) | 5.39 |
| O=C(NCC1CCCO1)c1cc2cc(F)ccc2[nH]1 (stereo not shown) | 9.11 |
| COc1ccccc1-c1cc2nc(C)c(CCC(=O)NCc3ccc(F)cc3)c(C)n2n1 | -49.7 |
| O=C1CC(N2CCN(c3nc4ccccc4s3)CC2)C(=O)N1Cc1cccs1 (stereo not shown) | -62.3 |
| O=C(Nc1cccnc1Cl)c1cc2ccccc2o1 | 6.92 |
| CC1Cc2nc(SCC(=O)Nc3nc4ccccc4s3)n(C)c(=O)c2S1 (stereo not shown) | -20.1 |
| COc1ccc(N2C(=O)NC(=O)/C(=C\c3ccc([N+](=O)[O-])s3)C2=O)cc1 | 13.3 |
| Cc1ccc(NC(=O)C(C)Oc2ccccc2)cc1S(=O)(=O)N1CCCCCC1 (stereo not shown) | -7.7 |
| O=C(OCc1cc(=O)n2cc(Br)ccc2n1)C1COc2ccccc2O1 (stereo not shown) | -15.5 |
| Nc1nc(CN2CCN(C(=O)c3ccco3)CC2)nc(Nc2cccc(Cl)c2)n1 | -78.6 |
| CCOc1ccc(NC(=O)c2ccc(-n3cccn3)nc2)cc1 | 18.7 |
| CSc1snnc1-c1ccccc1 | 25.6 |
| C/C(=N\NC(=O)c1cc(-c2ccc(Br)s2)[nH]n1)c1ccncc1 | 11.1 |
| CN1C[C@@H]2C(c3ccccc3)C3(c4ccccc4)CC2(C3)[C@H]1c1ccccc1 (stereo partly shown) | -25.7 |
| O=C(Nc1ccccc1O)c1ccc(C(=O)c2ccccc2)o1 | 11.2 |
| COc1ccc(N(CC(=O)NC(C)c2ccccc2)S(=O)(=O)c2ccc(C)cc2)cc1 (stereo not shown) | -22.1 |
| c1ccc2c(c1)[nH]c1c(N3CCSCC3)ncnc12 | -4.82 |
| Cc1cccc(N(CC(=O)N/N=C/c2ccc(OCC(=O)NCc3ccco3)cc2)S(C)(=O)=O)c1C | 4.14 |

| Compound | hERG current change (%, negative = inhibition) at 10uM [%] |
| --- | --- |
| Cc1c(CCOC(=O)CC23CC4CC(CC(C4)C2)C3)sc[n+]1CC(=O)c1ccccc1.[Br-] | -59.4 |
| O=C(Nc1nccs1)c1nc(-c2ccccc2)n(-c2ccccc2)n1 | 6.62 |
| O=C(CSc1nc2ccc([N+](=O)[O-])cc2s1)NCC1CCCO1 (stereo not shown) | -54.4 |
| COCC1CCN(C(=O)C2CCN(c3nc(-c4ccccc4)nc4c3CCC4)CC2)C1 (stereo not shown) | -76.5 |
| O=C(c1ccccc1)N1CCN(c2ncnc3sc4c(c23)CCC4)CC1 | -56 |
| Cc1ccc2nc(SCC(=O)c3ccccc3)nc(=O)n2c1 | -10.1 |
| O=C(Cc1sc(-c2ccccc2Cl)nc1-c1ccccc1)Nc1ccccc1 | 11.3 |
| O=C(Cn1cc(C(=O)COc2ccccc2)c2ccccc21)NCc1ccco1 | -0.105 |
| CCN(C(=O)COC(=O)CCS(=O)(=O)c1ccc(C)cc1)C1CCS(=O)(=O)C1 (stereo not shown) | 12.9 |
| O=C(CN(Cc1ccc(F)cc1)C(=O)CCC(=O)Nc1ccccn1)NCCc1ccccc1 | -15.7 |
| Cc1ccc(C(C)C)c(Oc2nnnn2-c2ccccc2)c1 | 14.2 |
| O=S(=O)(c1ccccc1)c1nc(-c2ccco2)oc1NCCCN1CCOCC1 | -6.01 |
| C=CCc1cccc2cc(C(=O)N3CCN(c4ccccn4)CC3)c(=O)oc12 | -38.9 |
| Cc1nn(-c2ccccc2)c(C)c1C(=O)OCC(=O)N1CCN(S(=O)(=O)c2ccccc2)CC1 | -11 |
| COc1ccc(NC(=O)C2C(=O)N(C)C3(C)CC2c2ccccc2O3)cc1 (stereo not shown) | -13.5 |
| COc1ccc(NS(=O)(=O)c2cccc(C(=O)NCC3CCCO3)c2)cc1 (stereo not shown) | -0.415 |
| O=C(/C=C/c1ccccc1)N1CCN(c2ccc([N+](=O)[O-])c(N3CCOCC3)c2)CC1 | -54.3 |
| CN(C)CCN(C(=O)c1cccc(Cl)c1)c1nc2c(Cl)cccc2s1.Cl | -52.6 |
| CCCCC(CCC(=O)O)(C(=O)OCC)c1csc(Nc2ccc(C)cc2)n1 (stereo not shown) | -0.891 |
| Clc1cccc(C[n+]2cc(-c3ccccc3)n3c2CCC3)c1.[Br-] | -25.7 |
| Cc1cc(NC(=O)c2cc(-c3ccc(Br)cc3)on2)no1 | 17.6 |
| O=C(COc1ccc(Cl)cc1)N1CCN(c2ccc([N+](=O)[O-])c(N3CCOCC3)c2)CC1 | -71.5 |
| CCCCN(C)CCNC(=O)CCn1nc(-c2ccc(C)cc2)ccc1=O | -83.4 |
| COc1ccc(C(=O)N/N=C/c2ccc(OC)c(COc3ccc(F)cc3F)c2)cc1 | 3.74 |
| COc1ccccc1NC(=O)C1CCCN(c2ncnc3c2nc2n3CCCCC2)C1 (stereo not shown) | -45.5 |
| COc1cc(CCC(=O)N2CCN(c3ncccn3)CC2)cc(OC)c1OC | 11.8 |
| CC(=O)Nc1cccc(NC(=O)CSc2nccn2Cc2ccco2)c1 | 14 |
